Rows were chosen to be rich in hits. Some 6.7% of all compounds tested hit in one or more screens of this group.
C diff HTS: blocks growth of Clostridium difficile. Clostridium difficile clinical isolate growth, OD600, 24 h; stronger effect = lower value. growth activity, negative = inhibition, % at 16 µg/mL (by protocol). hit rate 0.25% among 86,000;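 active = mean growth activity at or below -80% and every replicate also at or below -80%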
T cruzi growth-1: blocks T. cruzi growth in NIH3T3 culture; T. cruzi beta-gal in NIH3T3, GalScreen luminescence, 90 h; inhibition, % at 8.34 µM; hit rate 5.9% among 77,000;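 active = mean inhibition above about 93%, with at least 55% of replicates each passing it, limit read from the data, passing the limit was not always enough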
Pf Dd2 growth: inhibitors of Plasmodium falciparum Dd2 growth; P. falciparum Dd2 growth, SYBR Green, 72 h; stronger effect = lower value; activity change, % at 10 µM; hit rate 2.3% among 94,000; AID 1159554; in the data active = activity change below about -80%
T cruzi growth-2: blocks T. cruzi growth in NIH3T3 host cells. shares compounds with T cruzi growth-1. T. cruzi beta-gal in NIH3T3, GalScreen luminescence, 90 h. inhibition, % at 8.35 µM. hit rate 72% among 5,600. AID 651739;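 active = mean replicate inhibition above about 95% and at least 55% of replicates individually reaching it, limit read from the data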
T cruzi growth-3: blocks T. cruzi growth in NIH3T3 host cells; AID 651740; hit rate 21% among 5,600; shares compounds with T cruzi growth-1; inhibition, % at 2.09 µM; T. cruzi beta-gal in NIH3T3, GalScreen luminescence, 90 h;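 active = mean inhibition above about 95%, with at least 55% of replicates also reaching it, limit read from the data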
NIH3T3 tox: cytotoxicity in mouse NIH/3T3 fibroblasts; cytotoxicity (signal decrease), % at 8.35 µM; hit rate 14% among 5,600; shares compounds with T cruzi growth-1; AID 651742; NIH/3T3 viability, CellTiter-Glo ATP luminescence, 90 h;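 active = mean signal decrease across replicates above about 35% based on untreated-well scatter, with enough replicates individually passing, limit read from the data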
NIH3T3 tox 2: cytotoxicity in mouse NIH/3T3 fibroblasts; shares compounds with T cruzi growth-1; NIH/3T3 viability, CellTiter-Glo ATP luminescence, 90 h; inhibition, % at 24.9 µM; hit rate 56% among 5,600; AID 651744;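 active = mean loss of cell viability signal at or above a set limit, and enough replicates individually reaching it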
Of the large screens only hits and unclear results are named; the others gave an inactive call (follow-up assays come after a bar, where shown).

CCCNC(=O)Nc1ccc2c(c1)C(=O)N(C)C[C@H](OC)[C@@H](C)CN(C(C)=O)[C@H](C)CO2	none (no result: C diff HTS)
COc1ccc(NC(=O)Nc2ccc3c(c2)C(=O)N([C@H](C)CO)C[C@@H](C)[C@@H](CN(C)S(=O)(=O)c2ccc(Cl)cc2)OCCCC[C@@H](C)O3)cc1	none (no result: T cruzi growth-1)
Cn1cnc(S(=O)(=O)N2CCCCN3[C@@H](CO)[C@@H](c4ccc(-c5ccc(F)cc5)cc4)[C@@H]3C2)c1	none
C[C@@H]1CCCCO[C@H](CN(C)C(=O)Nc2ccc(C(F)(F)F)cc2)[C@H](C)CN([C@@H](C)CO)C(=O)c2cc(NS(=O)(=O)c3ccccc3)ccc2O1	none
CN1[C@H](C(=O)NCC2CCCCC2)[C@@H](CO)[C@@H]2Cn3c(cccc3=O)[C@@H]21	none
C/C=C/c1cnc2c(c1)C(=O)N([C@H](C)CO)C[C@H](C)[C@@H](CN(C)C(=O)C1CC1)O2	none
C[C@@H]1CN([C@H](C)CO)C(=O)c2cc(NS(=O)(=O)c3ccccc3)ccc2O[C@@H](C)CCCCO[C@H]1CN(C)S(=O)(=O)c1ccc(F)cc1	none
O=S(=O)(N[C@H]1CC[C@@H](CCn2cc(-c3cccc(F)c3)nn2)O[C@H]1CO)c1ccc(Cl)cc1	T cruzi growth-1 111.4 (no result: C diff HTS) | T cruzi growth-2 inactive | T cruzi growth-3 inactive | NIH3T3 tox inactive | NIH3T3 tox 2 inactive
C[C@@H]1CN([C@@H](C)CO)S(=O)(=O)c2ccc(C#CCN(C)C)cc2O[C@H]1CN(C)Cc1ccc(F)cc1	T cruzi growth-1 113.3 | T cruzi growth-2 inconclusive | T cruzi growth-3 inactive | NIH3T3 tox 51.1 | NIH3T3 tox 2 103.2
C[C@@H]1CCCCO[C@@H](CN(C)Cc2ccc(C(F)(F)F)cc2)[C@@H](C)CN([C@@H](C)CO)C(=O)c2cc(NC(=O)Nc3ccc(F)cc3)ccc2O1	T cruzi growth-1 108 (no result: C diff HTS) | T cruzi growth-2 98 | T cruzi growth-3 107 | NIH3T3 tox inactive | NIH3T3 tox 2 inactive
Cc1ccc(S(=O)(=O)N(C)C[C@@H]2Oc3ccc(NC(=O)Cn4cnnn4)cc3C(=O)N([C@@H](C)CO)C[C@@H]2C)cc1	none
CCNC(=O)C[C@H]1CC[C@@H]2[C@H](COC[C@@H](O)CN2C(=O)Nc2c(C)noc2C)O1	none (no result: C diff HTS)
O=S(=O)(NC[C@@H]1N[C@@H](CO)[C@@H]1c1ccccc1)c1ccccc1	none
O=C(Cc1ccncc1)N1CC[C@@H]2[C@H]1c1cc(-c3ccccc3F)ccc1N[C@@H]2CO	T cruzi growth-1 117.5 | T cruzi growth-2 99.2 | T cruzi growth-3 inactive | NIH3T3 tox inactive | NIH3T3 tox 2 inactive
COc1ccccc1CN1CC[C@@H]2[C@H](CO)Nc3ccc(-c4cccc(F)c4)cc3[C@@H]21	none
N#C[C@@H]1[C@H](c2ccc(-c3ccccc3)cc2)[C@H](CO)N1C(=O)Cc1ccccc1	T cruzi growth-1 inconclusive | T cruzi growth-2 102.9 | T cruzi growth-3 inactive | NIH3T3 tox inactive | NIH3T3 tox 2 inactive
CO[C@H]1CN(C)C(=O)c2cc(NC(=O)c3ccc4c(c3)OCO4)ccc2OC[C@H](C)NC[C@@H]1C	none (no result: C diff HTS)
C/C=C/c1ccc([C@@H]2[C@@H](C#N)N(c3nc(CC)cs3)[C@H]2CO)cc1	none
CCCC#Cc1cnc2c(c1)C(=O)N([C@@H](C)CO)C[C@H](C)[C@@H](CN(C)C(=O)C1CCC1)O2	none
C[C@@H]1CN([C@H](C)CO)C(=O)c2cccc(NC(=O)c3nc4ccccc4s3)c2O[C@@H]1CN(C)Cc1ccccc1	T cruzi growth-1 inconclusive | T cruzi growth-2 100 | T cruzi growth-3 inactive | NIH3T3 tox inactive | NIH3T3 tox 2 inactive
Cc1noc(C)c1S(=O)(=O)Nc1ccc2c(c1)C(=O)N([C@H](C)CO)C[C@H](C)[C@@H](CN(C)S(=O)(=O)c1cccs1)O2	none (no result: T cruzi growth-1)
CN(C)C(=O)c1cccc(-c2ccc([C@@H]3[C@H](CO)N4CCCCN(C(=O)C5CCCC5)C[C@@H]34)cc2)c1	none
COc1ccccc1CN1CC[C@@H]2[C@@H](CO)Nc3ccc(-c4cccc(F)c4)cc3[C@@H]21	none
CCCNC(=O)[C@@H]1[C@@H](CO)[C@@H]2Cn3c(ccc(-c4ccc(F)cc4)c3=O)[C@H]1N2CC	none
